Results published in the supplement of paper PMC11732987, “Enantioselective OTUD7B fragment discovery through chemoproteomics screening and high-throughput optimisation” (Communications Chemistry, 2025).

Tests used:
Experiment in all cases: log2 ratio of Biotin-Ahx-Ub-VS probe labelling (fragment/DMSO); higher = less target engagement (more negative = stronger competition), active = hit call of the paper (q ≤ 0.05, log2 ratio ≤ -1)
Conditions in all cases: compound concentration: 200 uM; treatment time: 3 h
[1] = target: T1, USP19 (UniProt O94966)
T1 sequence (whole entry): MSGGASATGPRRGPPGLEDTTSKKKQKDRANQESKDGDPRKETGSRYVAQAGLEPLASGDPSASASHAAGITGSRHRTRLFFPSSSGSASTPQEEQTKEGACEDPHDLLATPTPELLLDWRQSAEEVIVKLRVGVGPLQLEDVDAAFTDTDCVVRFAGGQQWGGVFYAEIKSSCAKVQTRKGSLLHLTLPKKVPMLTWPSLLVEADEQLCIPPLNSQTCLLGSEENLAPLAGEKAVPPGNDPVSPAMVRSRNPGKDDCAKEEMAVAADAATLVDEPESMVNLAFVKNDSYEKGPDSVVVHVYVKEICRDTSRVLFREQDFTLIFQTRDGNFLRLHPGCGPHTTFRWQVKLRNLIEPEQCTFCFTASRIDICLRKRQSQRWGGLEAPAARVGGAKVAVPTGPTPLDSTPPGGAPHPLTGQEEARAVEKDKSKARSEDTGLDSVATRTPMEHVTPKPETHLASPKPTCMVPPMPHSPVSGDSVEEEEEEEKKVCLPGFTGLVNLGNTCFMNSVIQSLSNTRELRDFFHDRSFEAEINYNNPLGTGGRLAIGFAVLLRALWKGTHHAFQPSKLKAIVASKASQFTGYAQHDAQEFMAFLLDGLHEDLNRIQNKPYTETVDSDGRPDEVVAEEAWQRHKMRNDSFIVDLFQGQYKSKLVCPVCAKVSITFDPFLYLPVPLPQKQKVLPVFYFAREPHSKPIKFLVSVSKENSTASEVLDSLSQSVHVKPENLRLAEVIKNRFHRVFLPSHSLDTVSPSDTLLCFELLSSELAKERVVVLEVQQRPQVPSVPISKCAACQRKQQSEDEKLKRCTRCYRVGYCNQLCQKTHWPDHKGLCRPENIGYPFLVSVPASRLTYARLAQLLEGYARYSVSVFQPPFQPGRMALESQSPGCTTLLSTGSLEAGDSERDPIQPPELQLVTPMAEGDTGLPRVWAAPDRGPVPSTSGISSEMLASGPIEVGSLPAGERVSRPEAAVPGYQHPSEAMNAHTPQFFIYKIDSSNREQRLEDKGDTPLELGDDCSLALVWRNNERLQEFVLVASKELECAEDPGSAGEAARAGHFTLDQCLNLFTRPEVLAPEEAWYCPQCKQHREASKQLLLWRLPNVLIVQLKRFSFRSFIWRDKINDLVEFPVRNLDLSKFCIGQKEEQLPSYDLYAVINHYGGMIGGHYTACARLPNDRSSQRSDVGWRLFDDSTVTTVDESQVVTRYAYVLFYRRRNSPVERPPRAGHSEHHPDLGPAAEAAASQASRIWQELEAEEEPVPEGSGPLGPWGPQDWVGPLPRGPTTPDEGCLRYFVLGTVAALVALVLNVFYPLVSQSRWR
Method in brief: (§1)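 Triplicate samples of HEK293T lysate, 495 µg each, received fragment at 200 µM or vehicle for 3 h, followed by Biotin-Ahx-Ub-VS (0.5 µM final) for 1 h. After NeutrAvidin enrichment of labelled DUBs and LysC/trypsin digestion, peptides were run by diaPASEF LC-MS/MS. The values are average log2 fragment/vehicle ratios from global-median-normalised Spectronaut label-free quantities, tested by unpaired t-test on proteins having ≥2 unique peptides.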

[2] = target: USP24 (UniProt Q9UPU5)
Method in brief: as §1

[3] = target: T2, USP25 (UniProt Q9UHP3)
T2 sequence (whole entry): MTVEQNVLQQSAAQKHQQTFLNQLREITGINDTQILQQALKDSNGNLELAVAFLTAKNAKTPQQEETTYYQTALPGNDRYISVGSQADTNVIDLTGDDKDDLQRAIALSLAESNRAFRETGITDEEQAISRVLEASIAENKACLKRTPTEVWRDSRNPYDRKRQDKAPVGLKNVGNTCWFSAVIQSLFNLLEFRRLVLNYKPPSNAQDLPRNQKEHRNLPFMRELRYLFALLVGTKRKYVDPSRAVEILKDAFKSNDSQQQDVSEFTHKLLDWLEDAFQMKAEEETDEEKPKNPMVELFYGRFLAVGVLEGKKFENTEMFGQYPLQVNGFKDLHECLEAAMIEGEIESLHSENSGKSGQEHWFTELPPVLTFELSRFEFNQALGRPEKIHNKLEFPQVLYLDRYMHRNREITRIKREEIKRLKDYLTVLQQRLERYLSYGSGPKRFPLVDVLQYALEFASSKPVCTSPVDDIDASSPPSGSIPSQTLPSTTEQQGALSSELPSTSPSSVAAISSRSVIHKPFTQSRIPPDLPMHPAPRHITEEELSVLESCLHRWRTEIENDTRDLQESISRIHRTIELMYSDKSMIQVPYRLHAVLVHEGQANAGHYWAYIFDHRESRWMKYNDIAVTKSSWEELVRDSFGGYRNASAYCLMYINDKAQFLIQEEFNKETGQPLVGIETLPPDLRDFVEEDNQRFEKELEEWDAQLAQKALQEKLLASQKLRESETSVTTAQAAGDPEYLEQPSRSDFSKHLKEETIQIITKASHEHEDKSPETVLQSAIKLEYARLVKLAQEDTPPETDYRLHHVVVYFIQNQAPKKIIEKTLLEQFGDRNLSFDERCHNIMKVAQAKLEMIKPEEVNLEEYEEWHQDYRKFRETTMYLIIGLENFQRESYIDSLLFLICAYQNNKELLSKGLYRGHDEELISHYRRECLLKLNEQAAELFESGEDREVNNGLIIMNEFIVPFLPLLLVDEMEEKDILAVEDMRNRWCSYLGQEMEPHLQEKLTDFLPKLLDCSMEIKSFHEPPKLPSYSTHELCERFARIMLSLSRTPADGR
Method in brief: as §1

[4] = target: T3, USP28 (UniProt Q96RU2)
T3 sequence (whole entry): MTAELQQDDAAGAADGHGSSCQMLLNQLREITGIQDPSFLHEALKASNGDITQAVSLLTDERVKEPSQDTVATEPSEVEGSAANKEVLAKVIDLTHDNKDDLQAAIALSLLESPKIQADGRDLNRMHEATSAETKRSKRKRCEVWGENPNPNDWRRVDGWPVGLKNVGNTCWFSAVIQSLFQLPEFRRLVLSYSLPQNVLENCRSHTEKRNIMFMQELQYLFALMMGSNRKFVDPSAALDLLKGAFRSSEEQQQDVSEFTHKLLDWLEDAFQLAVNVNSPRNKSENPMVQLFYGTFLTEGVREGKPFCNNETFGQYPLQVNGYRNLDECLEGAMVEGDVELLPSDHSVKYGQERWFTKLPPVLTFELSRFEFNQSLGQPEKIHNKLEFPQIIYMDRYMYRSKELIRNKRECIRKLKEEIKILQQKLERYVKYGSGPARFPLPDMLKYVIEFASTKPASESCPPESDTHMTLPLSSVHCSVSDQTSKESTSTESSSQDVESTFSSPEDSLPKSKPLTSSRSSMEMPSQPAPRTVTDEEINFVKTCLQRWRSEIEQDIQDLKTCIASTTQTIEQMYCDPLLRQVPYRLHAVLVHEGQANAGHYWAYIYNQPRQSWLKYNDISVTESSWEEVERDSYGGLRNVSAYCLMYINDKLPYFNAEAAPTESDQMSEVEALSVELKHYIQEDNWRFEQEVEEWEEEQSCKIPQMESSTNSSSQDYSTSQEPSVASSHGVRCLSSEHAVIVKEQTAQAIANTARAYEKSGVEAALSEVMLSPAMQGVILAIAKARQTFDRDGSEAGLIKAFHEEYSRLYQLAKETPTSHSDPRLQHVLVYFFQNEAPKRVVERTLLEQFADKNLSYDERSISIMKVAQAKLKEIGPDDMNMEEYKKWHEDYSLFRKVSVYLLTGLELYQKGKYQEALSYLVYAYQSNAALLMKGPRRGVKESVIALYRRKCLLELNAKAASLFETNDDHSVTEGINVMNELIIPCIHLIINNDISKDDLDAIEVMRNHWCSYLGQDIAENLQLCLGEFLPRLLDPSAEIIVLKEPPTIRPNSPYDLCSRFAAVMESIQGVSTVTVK
Method in brief: as §1

Measured: log2 ratio of Biotin-Ahx-Ub-VS probe labelling

USP24, sequence (Q9UPU5 whole entry): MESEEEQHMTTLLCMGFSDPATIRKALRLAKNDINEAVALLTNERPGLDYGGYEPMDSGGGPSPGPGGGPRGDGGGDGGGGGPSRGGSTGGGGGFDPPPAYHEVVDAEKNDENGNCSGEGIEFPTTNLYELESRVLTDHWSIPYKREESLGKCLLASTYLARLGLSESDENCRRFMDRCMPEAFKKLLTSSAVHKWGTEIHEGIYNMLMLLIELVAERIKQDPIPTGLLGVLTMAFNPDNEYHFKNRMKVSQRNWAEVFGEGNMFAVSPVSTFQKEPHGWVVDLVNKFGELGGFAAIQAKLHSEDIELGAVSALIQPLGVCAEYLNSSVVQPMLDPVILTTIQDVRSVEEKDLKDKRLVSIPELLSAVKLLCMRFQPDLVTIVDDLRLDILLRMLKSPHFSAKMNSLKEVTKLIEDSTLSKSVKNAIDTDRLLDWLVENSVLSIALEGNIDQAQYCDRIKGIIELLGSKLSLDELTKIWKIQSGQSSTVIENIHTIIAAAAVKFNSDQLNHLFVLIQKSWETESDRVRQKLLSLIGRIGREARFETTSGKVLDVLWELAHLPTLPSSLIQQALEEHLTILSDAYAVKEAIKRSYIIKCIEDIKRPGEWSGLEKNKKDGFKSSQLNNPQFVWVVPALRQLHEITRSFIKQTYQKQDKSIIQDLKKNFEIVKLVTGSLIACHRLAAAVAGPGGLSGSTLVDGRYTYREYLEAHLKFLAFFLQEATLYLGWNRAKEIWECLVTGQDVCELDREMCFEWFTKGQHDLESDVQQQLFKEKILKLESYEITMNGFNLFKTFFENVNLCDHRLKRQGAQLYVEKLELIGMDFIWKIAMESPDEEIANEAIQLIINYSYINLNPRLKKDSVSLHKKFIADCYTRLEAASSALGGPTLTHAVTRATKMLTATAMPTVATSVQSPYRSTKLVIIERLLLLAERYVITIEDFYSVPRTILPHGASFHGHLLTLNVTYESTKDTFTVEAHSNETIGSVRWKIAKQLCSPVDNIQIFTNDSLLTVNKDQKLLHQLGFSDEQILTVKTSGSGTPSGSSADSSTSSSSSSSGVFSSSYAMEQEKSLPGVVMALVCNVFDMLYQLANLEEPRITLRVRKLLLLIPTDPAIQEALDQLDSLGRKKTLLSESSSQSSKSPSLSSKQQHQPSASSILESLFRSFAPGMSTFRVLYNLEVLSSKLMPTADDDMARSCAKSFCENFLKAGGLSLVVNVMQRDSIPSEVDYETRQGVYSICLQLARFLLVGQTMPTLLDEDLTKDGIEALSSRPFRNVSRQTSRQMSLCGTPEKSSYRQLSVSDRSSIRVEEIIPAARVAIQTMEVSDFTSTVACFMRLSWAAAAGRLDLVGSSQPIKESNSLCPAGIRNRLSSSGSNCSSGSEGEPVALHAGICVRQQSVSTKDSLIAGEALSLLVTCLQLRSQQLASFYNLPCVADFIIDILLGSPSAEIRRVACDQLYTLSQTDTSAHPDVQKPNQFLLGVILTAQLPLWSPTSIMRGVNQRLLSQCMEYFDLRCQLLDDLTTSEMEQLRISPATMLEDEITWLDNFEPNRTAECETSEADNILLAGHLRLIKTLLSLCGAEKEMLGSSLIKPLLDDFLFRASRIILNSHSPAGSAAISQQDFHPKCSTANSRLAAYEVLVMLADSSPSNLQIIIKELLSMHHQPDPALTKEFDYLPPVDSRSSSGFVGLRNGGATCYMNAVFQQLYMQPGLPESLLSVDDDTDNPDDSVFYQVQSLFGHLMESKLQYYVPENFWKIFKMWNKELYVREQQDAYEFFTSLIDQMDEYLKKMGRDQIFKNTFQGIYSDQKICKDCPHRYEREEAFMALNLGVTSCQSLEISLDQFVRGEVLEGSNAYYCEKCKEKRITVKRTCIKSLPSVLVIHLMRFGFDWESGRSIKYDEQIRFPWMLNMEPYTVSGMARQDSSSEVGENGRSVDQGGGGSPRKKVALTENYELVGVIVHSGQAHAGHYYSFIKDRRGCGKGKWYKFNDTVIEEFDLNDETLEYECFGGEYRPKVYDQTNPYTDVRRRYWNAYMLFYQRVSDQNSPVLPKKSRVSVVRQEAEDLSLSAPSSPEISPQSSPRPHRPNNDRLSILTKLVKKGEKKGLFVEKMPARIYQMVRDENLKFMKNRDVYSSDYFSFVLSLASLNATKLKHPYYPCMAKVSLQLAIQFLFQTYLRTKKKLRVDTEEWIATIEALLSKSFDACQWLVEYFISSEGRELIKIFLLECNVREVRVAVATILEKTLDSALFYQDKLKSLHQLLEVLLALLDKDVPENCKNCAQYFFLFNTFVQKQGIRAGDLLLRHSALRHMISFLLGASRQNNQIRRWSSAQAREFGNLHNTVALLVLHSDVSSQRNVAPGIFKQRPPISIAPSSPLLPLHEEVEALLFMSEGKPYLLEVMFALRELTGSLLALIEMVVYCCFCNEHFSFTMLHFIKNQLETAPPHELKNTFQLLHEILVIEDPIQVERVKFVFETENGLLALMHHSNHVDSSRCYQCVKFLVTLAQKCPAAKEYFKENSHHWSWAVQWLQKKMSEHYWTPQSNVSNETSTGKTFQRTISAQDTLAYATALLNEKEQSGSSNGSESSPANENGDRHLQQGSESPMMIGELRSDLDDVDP

O=C(CCl)N1CC2(CCOCC2)C1
inactive: [1] -0.144 | [2] -0.194 | [3] -0.275 | [4] -0.375
